Source: PubChem BioAssay (several laboratories)
tim23-1 inh = growth inhibitors of tim23-1 mutant yeast, primary screen, luminescence, uHTS. S. cerevisiae tim23-1 growth, BacTiter-Glo luminescence, 24 h. inhibition, % at 20 µM. 1.3% of 330,000 active. AID 463212, 2010;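 active = growth inhibition of the mutant yeast at or above 50%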;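 note: temperature-sensitive mutant grown at 25 °C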
SKKanGAS inh = S. pyogenes SKKanGAS growth inhibitors in kanamycin, primary screen, streptokinase expression inhibitor project, SKKanGAS strain, BacTiter-Glo luminescence. AID 1662, 2009. 1.3% of 300,000 active. inhibition, % at 7.5 µM. 6 h;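 active = mean replicate score, as percent of positive control median, at least 50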;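 note: strain carries kanamycin resistance gene driven by streptokinase promoter and grows in 40 µg/ml kanamycin; loss of luminescence reflects streptokinase promoter inhibition or plain growth inhibition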
NLRP3 yeast inh = NALP3 inflammasome inhibitors in reconstituted yeast, primary screen, luminescence, uHTS; Yeast reconstituted NLRP3/ASC/caspase-1, beta-gal luminescence, 24 h; 0.39% of 330,000 active; AID 2825, 2010; inhibition, % at 10 µM;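 active = inhibition of 50% or more; inactive = inhibition below 50%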
tim10-1 inh = growth inhibitors of tim10-1 mutant yeast, primary screen, luminescence, uHTS. 2.2% of 330,000 active. AID 463190, 2010. S. cerevisiae tim10-1 ts strain growth, BacTiter-Glo, 24 h. inhibition, % at 20 µM;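 active = inhibition of at least 40%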;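 note: mutant grown at 25 °C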
PfHsp90 yeast 2 = growth inhibition of PfHsp90-expressing yeast, primary screen, antimalarial PfHsp90 inhibitor project, S. cerevisiae, BacTiter-Glo luminescence, single point, set 2. BacTiter-Glo ATP, 48 h; yeast lacking PDR1 and PDR3 efflux regulators. inhibition, % at 9.4 µM. 0.32% of 310,000 active. AID 504621, 2011;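 active = every replicate shows inhibition above about 80%, whatever the replicate mean, limit read from the data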
TIM10 inh = growth inhibitors of isogenic TIM10 control yeast, primary screen, counter-screen for tim10-1 yeast inhibitor project, luminescence, uHTS. inhibition, % at 10 µM. S. cerevisiae TIM10 strain growth, BacTiter-Glo luminescence, 24 h. AID 463195, 2010. 1.4% of 330,000 active;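 active = inhibition of 40% or more at the single tested concentration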;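 note: wild-type TIM10 isogenic control strain grown at permissive 25 °C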
tim10-1 conf = growth inhibitors of tim10-1 mutant yeast, confirmation, single concentration, luminescence, S. cerevisiae; S. cerevisiae tim10-1 ts strain growth, BacTiter-Glo, 24 h; shares compounds with tim10-1 inh; 56% of 7,400 active; inhibition, % at 20 µM;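 active = inhibition of yeast growth at or above a set limit in either of two repeat tests at 20 µM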;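 note: tim10-1 mutant grown at permissive 25 °C to find synthetic lethal compounds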
Of the large screens only hits and unclear results are named; the others gave an inactive call (follow-up assays come after a bar, where shown). In the library only some 4.6% were active in any assay of this set; here they are far more common.

Cc1ccc(C(=O)O/N=C(/c2nonc2N)N(C)C)cc1	tim10-1 inh 67.3 | tim10-1 conf 62.0
Cc1cccn2c(=O)nc(SCC(=O)NC3CCCC3)nc12	none (no result: PfHsp90 yeast 2)
Cc1c(C(=O)NCc2ccc(S(N)(=O)=O)cc2)oc2ccc(Cl)cc12	none
CCCC(C(=O)c1ccccc1)n1cncn1 (configuration not stated)	none
Clc1ccc(-c2nc3cnccn3c2NC2CCCC2)cc1	tim10-1 inh 50 | tim10-1 conf inactive
CC(=O)C1=C(c2ccccc2)OC(N)=C(C#N)C1c1ccccc1C (configuration not stated)	tim10-1 inh 44.9 | tim10-1 conf inactive
CCOC(=O)CC(=O)CSc1nc2sc(C)cc2c(=O)n1Cc1ccco1	tim10-1 inh 44.8 | tim10-1 conf inactive
Cc1csc(Cn2c(CN(C)C)nc3ccccc3c2=O)n1	none (no result: SKKanGAS inh)
CN(C)C1=NCCN1CCc1ccccc1	none (no result: SKKanGAS inh)
Cc1ccc(S(=O)(=O)N2C/C=C\CN(S(=O)(=O)c3ccccc3Br)CC2)cc1	none (no result: SKKanGAS inh, NLRP3 yeast inh)
CC1=Nc2cc(C(=O)NCC3CCCO3)ccc2Sc2ccc(C)cc21 (configuration not stated)	none
CN1C(=O)C(c2ccccc2[N+](=O)[O-])C(=O)c2ccccc21 (configuration not stated)	none
Cc1ccccc1NC(=O)CSc1nc(N)c2c3c(sc2n1)CSC(C)(C)C3	tim10-1 inh 43 | tim10-1 conf 33
Cc1cc(NC(=O)c2c(F)cccc2Cl)n(-c2nc3ccccc3[nH]2)n1	SKKanGAS inh 118, tim10-1 inh 40 | tim10-1 conf inactive
O=C(Nc1ccccc1Cl)C1CCCN(c2ncnc3c2nc2n3CCCCC2)C1 (configuration not stated)	tim10-1 inh 54 | tim10-1 conf inactive
Cc1cccc2c(=O)c(-c3ccc4c(c3)OCO4)c(NC(=O)c3ccco3)oc12	tim10-1 inh 42 | tim10-1 conf inactive
CCO[C@H]1OC(C(=O)Nc2ccccc2)=C[C@@H](c2ccc(C(F)(F)F)cc2)[C@@H]1CCCO	none
CCC(=O)N1CCN(c2ccc(NC(=S)NC(=O)c3cc4ccccc4o3)cc2)CC1	none
COc1cc2c(cc1OC)CN(c1ccc([N+](=O)[O-])cc1C#N)CC2	none
C/C(=N\Nc1nc2ccccc2s1)c1ccc2c(c1)OCO2	SKKanGAS inh inconclusive, tim10-1 inh 42 | tim10-1 conf inactive
CSc1nn2c(C(F)(F)F)cc(C(F)(F)F)nc2c1C(=O)O	none
COc1ccc(/C=C/C(=O)c2oc3ccc(F)cc3c2C)cc1	tim10-1 inh 40.9 | tim10-1 conf 31.4
O=C(C1CC1)N1CCc2cc(Br)cc(S(=O)(=O)N3CCN(c4ccccn4)CC3)c21	tim10-1 inh 44 | tim10-1 conf 37
COc1ccc(-n2c(SCC(=O)Nc3ccc4c(c3)OCO4)nc3ccccc3c2=O)cc1	tim10-1 inh 40.4 (no result: PfHsp90 yeast 2) | tim10-1 conf inactive
CC(C)c1nc(N2CCN(C(=O)c3ccco3)CC2)c(C#N)c2c1COC(C)(C)C2	none
Nc1cc(Cl)ccc1Oc1ccc2ccccc2c1	tim10-1 inh 61 | tim10-1 conf 57
OC(CN1CCN(c2ccccc2F)CC1)c1ccc(F)cc1 (configuration not stated)	none
Cc1ccccc1Cn1c(O)c(N=NC(=S)Nc2ccccc2F)c2ccccc21	SKKanGAS inh inconclusive
O=C(Nc1ccc2c(c1)OCCO2)c1cnc2ccccn2c1=O	none
NC(=S)Cc1nc(-c2ccccc2)cs1	tim10-1 inh 51 | tim10-1 conf 44
O=c1c2ccccc2oc2cc(NCCCN3CCOCC3)ccc12	tim10-1 inh 41 (no result: PfHsp90 yeast 2) | tim10-1 conf inactive
Cc1cccc(C(=O)O/N=C(\c2ccccc2)c2cccnc2)c1	none
COc1cc2ccccc2cc1C(=O)N(CCN(C)C)c1nc2c(C)cccc2s1	tim10-1 inh 56 | tim10-1 conf inactive
COC(/C(=N/O)c1ccc(Cl)cc1)c1ccccc1 (configuration not stated)	tim10-1 inh 47 | tim10-1 conf 31
CC(C)[C@@]1(c2ccccc2)ON(c2ccccc2C(F)(F)F)C1=O	none (no result: SKKanGAS inh, PfHsp90 yeast 2)
c1ccc(-c2sc3ccccc3c2-c2ccc(OCCN3CCCCC3)cc2)cc1	none (no result: SKKanGAS inh)
OC(CNCCc1ccc(C(F)(F)F)cc1)COc1ccc2ccccc2c1 (configuration not stated)	tim10-1 inh 48 | tim10-1 conf inactive
COC(=O)C1=CN(C(C)c2ccccc2)C=C(C(=O)OC)C1c1cc(OC)c(OC)c(OC)c1 (configuration not stated)	tim10-1 inh 43 | tim10-1 conf inactive
CN1/C(=C\C(=O)Nc2ccc(Br)cc2)C(C)(C)c2ccccc21	SKKanGAS inh 71, tim10-1 inh 46 | tim10-1 conf 54
CCOC(=O)Cc1csc(NC(=O)c2ccncc2)n1	none
COc1ccc(NC(=S)N2CCC(C(=O)c3ccc(OC)cc3)CC2)cc1	none
COc1ccc(OC)c(NC(=O)CSc2nc3n[nH]c(C)c3c(=N)n2-c2cccc(Cl)c2C)c1	tim10-1 inh 42.6 | tim10-1 conf inactive
O=C1c2cccc(Cl)c2C(=O)c2c1cccc2N1CCCC1	tim10-1 inh 53 | tim10-1 conf 38
O=C(NCCc1ccccn1)C(F)(F)C(F)(F)C(F)(F)C(F)(F)C(F)(F)C(F)F	none
Cc1cccc(/C=N/NC(=O)c2ccc(NC(=O)c3ccc(Cl)cc3)cc2)n1	tim10-1 inh 96 | tim10-1 conf inactive
Cc1ccc(S(=O)(=O)NN=C2C(=O)C3CCC2C3Cl)cc1 (configuration not stated)	none (no result: tim23-1 inh, SKKanGAS inh, NLRP3 yeast inh, tim10-1 inh, TIM10 inh)
Cc1nc(N2CCN(c3ccccn3)CC2)c2c(C)c(C(=O)Nc3c(F)cc(F)cc3Br)sc2n1	tim10-1 inh 40 | tim10-1 conf inactive
Cc1ccc(S(=O)(=O)N2CCN(C(=O)/C=C/c3ccccc3)CC2)cc1C	none (no result: SKKanGAS inh)
COc1ccc(CC(=O)N/N=C(\C)CC(=O)Nc2ccc3c(c2)OCCO3)cc1OC	none
O=C(COC(=O)C1CCN(c2ccc(C(F)(F)F)cn2)CC1)Nc1ccc(Cl)cn1	none
Cc1cccc(-c2oc3ccccc3c2C#CCCO)c1	tim10-1 inh 44.9 | tim10-1 conf inactive
COc1ccc(C(=O)Oc2ccc3c(c2)OCO3)cc1OC	tim10-1 inh 41.9 | tim10-1 conf inactive
Cc1ncc(N=Nc2ccccc2Cl)c(-c2ccccc2)n1	none
